# Source: the supplement of paper PMC8728848
# The sample as a whole holds a higher share of the strongest signals than the screen did.
# B1: DC-ASGPR Long (Homo sapiens) (protein)
# chain: MTRTYENFQYLENKVKVQGFKNGPLPLQSLLQRLRSGPCHLLLSLGLGLLLLVIICVVGFQNSKFQRDLVTLRTDFSNFTSNTVAEIQALTSQGSSLEETIASLKAEVEGFKQERQAGVSELQEHTTQKAHLGHCPHCPSVCVPVHSEMLLRVQQLVQDLKKLTCQVATLNNNASTEGTCCPVNWVEHQDSCYWFSHSGMSWAEAEKYCQLKNAHLVVINSREEQNFVQKYLGSAYTWMGLSDPEGAWKWVDGTDYATGFQNWKPGQPDDWQGHGLGGGEDCAHFHPDGGWNDDVCQRPYHWVCEAGLGQTSQESH
# Experiments:
# Assay in all cases: glycan array binding signal (z-score within array); higher = stronger binding
# Conditions in all cases: glycan notation: IUPAC condensed, linker removed
# [1] = target: Fuc(a1-2)Gal(b1-3)GlcNAc(b1-2)Man(a1-3)[Fuc(a1-2)Gal(b1-3)GlcNAc(b1-2)Man(a1-6)]Man(b1-4)GlcNAc(b1-4)GlcNAc
# Method in brief: (§1)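 Columns mapping to the same glycan were averaged after glycan names were converted to IUPAC-condensed notation. The data come from 3228 arrays in the Consortium for Functional Glycomics database, limited to those with an available protein sequence. Binding is reported as a within-array Z-score averaged across arrays of one protein sequence and across linkers.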
# [2] = target: Fuc(a1-2)Gal(b1-3)GlcNAc(b1-2)Man(a1-3)[Fuc(a1-2)Gal(b1-3)GlcNAc(b1-2)Man(a1-6)]Man(b1-4)GlcNAc(b1-4)[Fuc(a1-6)]GlcNAc
# Method in brief: as §1
# [3] = target: Fuc(a1-2)Gal(b1-4)GlcNAc
# Method in brief: as §1
# [4] = target: Fuc(a1-2)Gal3S(b1-4)GlcNAc
# Method in brief: as §1
# [5] = target: Fuc(a1-2)[GalNAc(a1-3)]Gal(b1-4)GlcNAc(b1-3)Gal(b1-4)GlcNAc
# Method in brief: as §1
# [6] = target: Fuc(a1-2)[GalNAc(a1-3)]Gal(b1-4)GlcNAc(b1-6)GalNAc
# Method in brief: as §1
# [7] = target: Fuc(a1-2)[GalNAc(a1-4)]Gal(b1-4)GlcNAc
# Method in brief: as §1
# [8] = target: Fuc(a1-2)[GalNAc(b1-3)]Gal
# Method in brief: as §1
# [9] = target: Gal(a1-3)Gal(b1-3)GlcNAc(b1-6)GalNAc
# Method in brief: as §1
# [10] = target: Gal(a1-3)Gal(b1-4)GlcNAc(b1-6)GalNAc
# Method in brief: as §1
# [11] = target: Gal(a1-4)Gal(b1-3)GlcNAc(b1-2)Man(a1-3)[Gal(a1-4)Gal(b1-3)GlcNAc(b1-2)Man(a1-6)]Man(b1-4)GlcNAc(b1-4)GlcNAc
# Method in brief: as §1
# [12] = target: Gal(a1-4)Gal(b1-4)GlcNAc(b1-3)Gal(b1-4)Glc
# Method in brief: as §1
# [13] = target: Gal(b1-3)GlcNAc(b1-2)Man
# Method in brief: as §1
# [14] = target: Gal(b1-3)GlcNAc(b1-2)Man(a1-3)[GlcNAc(b1-4)][Gal(b1-3)GlcNAc(b1-2)Man(a1-6)]Man(b1-4)GlcNAc(b1-4)GlcNAc
# Method in brief: as §1
# [15] = target: Gal(b1-3)GlcNAc(b1-6)GalNAc
# Method in brief: as §1
# [16] = target: Gal3S(b1-4)Glc
# Method in brief: as §1
# [17] = target: GalNAc(b1-3)Gal(a1-4)Gal(b1-4)GlcNAc
# Method in brief: as §1
# [18] = target: GalNAc(b1-3)Gal(a1-6)Gal(b1-4)Glc
# Method in brief: as §1
# [19] = target: GlcNAc(b1-2)Man(a1-3)[GlcNAc(b1-4)][GlcNAc(b1-2)Man(a1-6)]Man(b1-4)GlcNAc(b1-4)GlcNAc
# Method in brief: as §1
# [20] = target: GlcNAc(b1-2)[GlcNAc(b1-6)]Man(a1-6)[GlcNAc(b1-2)Man(a1-3)]Man(b1-4)GlcNAc(b1-4)GlcNAc
# Method in brief: as §1
# [21] = target: GlcNAc(b1-3)Gal(b1-4)GlcNAc
# Method in brief: as §1
# [22] = target: GlcNAc(b1-3)Gal(b1-4)GlcNAc(b1-3)Gal(b1-4)GlcNAc(b1-3)Gal(b1-4)GlcNAc(b1-2)Man(a1-3)[GlcNAc(b1-3)Gal(b1-4)GlcNAc(b1-3)Gal(b1-4)GlcNAc(b1-3)Gal(b1-4)GlcNAc(b1-2)Man(a1-6)]Man(b1-4)GlcNAc(b1-4)[Fuc(a1-6)]GlcNAc
# Method in brief: as §1
# [23] = target: GlcNAc(b1-3)Gal(b1-4)GlcNAc(b1-3)Gal(b1-4)GlcNAc(b1-3)Gal(b1-4)GlcNAc(b1-3)Gal(b1-4)GlcNAc(b1-2)Man(a1-3)[GlcNAc(b1-3)Gal(b1-4)GlcNAc(b1-3)Gal(b1-4)GlcNAc(b1-3)Gal(b1-4)GlcNAc(b1-3)Gal(b1-4)GlcNAc(b1-2)Man(a1-6)]Man(b1-4)GlcNAc(b1-4)GlcNAc
# Method in brief: as §1
# [24] = target: GlcNAc(b1-3)Gal(b1-4)GlcNAc(b1-3)Gal(b1-4)GlcNAc(b1-3)Gal(b1-4)GlcNAc(b1-3)Gal(b1-4)GlcNAc(b1-2)Man(a1-3)[GlcNAc(b1-3)Gal(b1-4)GlcNAc(b1-3)Gal(b1-4)GlcNAc(b1-3)Gal(b1-4)GlcNAc(b1-3)Gal(b1-4)GlcNAc(b1-2)Man(a1-6)]Man(b1-4)GlcNAc(b1-4)[Fuc(a1-6)]GlcNAc
# Method in brief: as §1
# [25] = target: GlcNAc(b1-6)GalNAc
# Method in brief: as §1
# [26] = target: Kdn(a2-3)Gal(b1-3)GlcNAc
# Method in brief: as §1
# [27] = target: Man(a1-2)Man(a1-3)[Man(a1-2)Man(a1-6)]Man(a1-6)[Man(a1-2)Man(a1-2)Man(a1-3)]Man(b1-4)GlcNAc(b1-4)GlcNAc
# Method in brief: as §1
# [28] = target: Neu5Ac(a2-3)Gal
# Method in brief: as §1
# [29] = target: Neu5Ac(a2-3)Gal(b1-3)GlcNAc(b1-6)GalNAc
# Method in brief: as §1
# [30] = target: Neu5Ac(a2-3)Gal(b1-3)[Fuc(a1-4)]GlcNAc(b1-3)Gal(b1-3)[Fuc(a1-4)]GlcNAc
# Method in brief: as §1
binder,measurement,setting,value
B1,glycan array binding signal (z-score),[1],-1.26
same,glycan array binding signal (z-score),[2],-0.382
same,glycan array binding signal (z-score),[3],-0.356
same,glycan array binding signal (z-score),[4],0.826
same,glycan array binding signal (z-score),[5],-0.618
same,glycan array binding signal (z-score),[6],5.11
same,glycan array binding signal (z-score),[7],3.67
same,glycan array binding signal (z-score),[8],5.95
same,glycan array binding signal (z-score),[9],3.07
same,glycan array binding signal (z-score),[10],3.58
same,glycan array binding signal (z-score),[11],-0.383
same,glycan array binding signal (z-score),[12],-0.788
same,glycan array binding signal (z-score),[13],-0.186
same,glycan array binding signal (z-score),[14],-0.269
same,glycan array binding signal (z-score),[15],5.68
same,glycan array binding signal (z-score),[16],-0.075
same,glycan array binding signal (z-score),[17],3.37
same,glycan array binding signal (z-score),[18],3.13
same,glycan array binding signal (z-score),[19],-0.323
same,glycan array binding signal (z-score),[20],5.41
same,glycan array binding signal (z-score),[21],-0.433
same,glycan array binding signal (z-score),[22],0.194
same,glycan array binding signal (z-score),[23],0.068
same,glycan array binding signal (z-score),[24],1.61
same,glycan array binding signal (z-score),[25],3.43
same,glycan array binding signal (z-score),[26],-0.092
same,glycan array binding signal (z-score),[27],-0.746
same,glycan array binding signal (z-score),[28],-0.419
same,glycan array binding signal (z-score),[29],4.59
same,glycan array binding signal (z-score),[30],-0.273
